Assay results: PubChem BioAssay (NCI)
This is part of a sample that, as a whole, favours compounds with a hit. Of some 83,000 tested, about 20% had one in any assay.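 48-hour exposure, single concentration, 96-well plates; percent growth endpoint where 0 means no net growth. Active: below 10.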 A number with no mark means an inactive call. Activity calls are given as the source filed them.

Key:
Experiment in all cases: NCI-60 one-dose screen, 48 h (100 = growth as untreated, 0 = no growth, -100 = all killed)
Details in all cases: 10 µM
NCI-H23 lung = tested on: NCI-H23 lung
NCI-H226 lung = tested on: NCI-H226 lung
NCI-H322M lung = tested on: NCI-H322M lung
HOP-62 NSCLC = tested on: HOP-62 NSCLC
HOP-92 NSCLC = tested on: HOP-92 NSCLC
NCI-H522 lung = tested on: NCI-H522 lung
786-0 renal = tested on: 786-0 renal
COLO 205 colon = tested on: COLO 205 colon
A549/ATCC NSCLC = tested on: A549/ATCC NSCLC
NCI-H460 lung = tested on: NCI-H460 lung

| SMILES | growth (NCI-H23 lung) | growth (NCI-H226 lung) | growth (NCI-H322M lung) | growth (HOP-62 NSCLC) | growth (HOP-92 NSCLC) | growth (NCI-H522 lung) | growth (786-0 renal) | growth (COLO 205 colon) | growth (A549/ATCC NSCLC) | growth (NCI-H460 lung) |
| --- | --- | --- | --- | --- | --- | --- | --- | --- | --- | --- |
| CCN1CCN(c2ccc(NC(=O)Nc3ccc(-c4cc(C(=O)NC)c5ncccc5n4)cc3)cc2C(F)(F)F)CC1 | -99% (active) | -61.9% (active) | -100% (active) | -92.2% (active) | -81.8% (active) | -93.3% (active) | -100% (active) | -76.3% (active) |  |  |
| CCOC(=O)CNC(=O)CN(Cc1ccccc1)C(=O)[C@@]1(C)CCC[C@]2(C)[C@H]3C[C@H]4C(C(C)C)=C[C@]3(CC[C@H]21)[C@@H]1C(=O)OC(=O)[C@@H]14 | 46.6% | 71.3% | 106% | 82.8% | 74.6% | 35.6% | 84.7% | 103% | 53.9% |  |
| O=C(Nc1cccc(-c2cn(-c3ccc4oc(=O)ccc4c3)nn2)c1)Nc1cc(C(F)(F)F)cc(C(F)(F)F)c1 | 4.21% (active) | 33.4% | 34.4% | 1.89% (active) | -28.1% (active) | 21.8% | 29.3% | 44.3% | 21.8% |  |
| CCCCOc1ccc(Nc2nc3ccccc3nc2Nc2ccc(OCCCC)cc2)cc1 | 82.6% | 96.6% | 106% |  | 97.4% | 88.5% | 72.1% | 116% | 89.4% | 60.1% |
| CN1CCN(c2ccc(C(=O)/C=C/c3cc(Br)ccc3F)cc2)CC1 | 49.4% | 61.6% | 93.3% |  | 31.6% | 66.4% | 27.1% | 34.8% | 28.5% | 67.2% |
| COc1ccccc1[C@H]1C(C(=O)c2ccc(Cl)cc2)C2(N[C@@H]1c1ccccc1)C(=O)Nc1ccc(Cl)cc12 (stereo not given in full) | -1.97% (active) | 4.06% (active) | 32.9% | 26% | 7.15% (active) | -5.89% (active) | 8.8% (active) | -69.7% (active) | 15.8% |  |
| O=S(=O)(c1ccc(Cl)cc1)c1nc(-c2ccccc2)oc1S(=O)(=O)c1ccc(Cl)cc1 | 78.9% | 87.5% | 101% | 91.3% | 85.7% | 88.1% | 94.9% | 102% | 94.2% |  |
| NS(=O)(=O)c1ccc(NC(=O)CSc2ccc(-c3ccc(Cl)cc3)nn2)c(Br)c1 | 61.1% | -5.33% (active) | 48.5% | 2.17% (active) | -14.4% (active) | 63.6% | 19.1% | 69.4% | 28.5% |  |
| Cc1ccc(-c2nc(Nc3ccc(S(N)(=O)=O)cc3)c3ccccc3n2)cc1 | 71.2% | 73.5% | 53.2% | 66.7% | 36.4% | 77.3% | 14.2% | 82.9% | 51.7% |  |
| COc1cc(-c2nc3cc(Cl)c(Cl)cc3[nH]2)ccc1OCc1nnc(-c2ccc(Br)cc2)o1 | 24% | -46.8% (active) | 38.8% | -28.1% (active) | -39.6% (active) | 8.01% (active) | -31% (active) | 51.4% | 19.5% |  |
| O=C1Nc2cc(Cl)ccc2/C1=C/c1cccc(OCc2ccccc2)c1 | 11.9% | 21.9% | 29.5% | 0.755% (active) | -6.89% (active) | -63% (active) | -12% (active) | -22.8% (active) | 5.95% (active) |  |
| O=C(N/C(=C1/OCCN1Cc1ccccc1)[P+](c1ccccc1)(c1ccccc1)c1ccccc1)c1ccccc1 | -5.42% (active) | -5.51% (active) | 58.7% |  | -16.5% (active) | -6.25% (active) | 4.98% (active) | 4.11% (active) | 47.6% | 3.22% (active) |
| CCCn1c(=O)c2[nH]c(-c3ccc(OCc4nc5ccc(C#N)cc5[nH]4)cc3)nc2n(CCC)c1=O | 81.5% | 51.2% | 76.3% | 77.9% | 78.5% | 71.1% | 72.1% | 94.9% | 79.9% |  |
| CC1(C)CC[C@]2(C(=O)Nc3ccccc3)CC[C@]3(C)C(=CC[C@@H]4[C@@]5(C)CC[C@H](N)C(C)(C)[C@@H]5CC[C@]43C)[C@H]2C1 | 68.8% | 88.3% | 105% | 103% | 70.2% | 82.9% | 65.3% | -36.4% (active) | 74.4% |  |
